Among the data in PubChem BioAssay are composite z-score and z-score values, retold here.

Test [1] is described as follows: small molecules captured by biotinylated probe aFSTL3 – biochemical, small-molecule microarray, fluorescence 635/667, stem cell growth factor project, primary screen (AID 1064).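 Also: measures binding of the biotinylated anti-FSTL3 antibody to printed compounds.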 As to conditions: higher = more signal.
A short description of test [2]: binders from COS7 lysate, DM2A8 probe, primary screen, torsin A project, cell lysate, small-molecule microarray, fluorescence 635/667 (AID 1065). As to conditions: higher = more signal, COS7 lysate expressing mutant human TOR1A.
A short description of test [3]: small molecules captured by biotinylated probe aFGF2 – biochemical, small-molecule microarray, fluorescence 635/667, stem cell growth factor project, primary screen (AID 1067).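 Also: measures binding of biotinylated aFGF2 protein to printed compounds on slides; z-score merges feature fluorescence and signal-to-noise across triplicate slides.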 The note with it: higher = more signal.
The nature of test [4]: small molecules captured by biotinylated probe aFGF10 – biochemical, small-molecule microarray, fluorescence 635/667, stem cell growth factor project, primary screen (AID 1071).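 Also: score merges 667 nm spot intensity and signal to noise from triplicate slides.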 As to conditions: higher = more signal.
For test [5], the target named is Neurogenic locus notch homolog protein 2 (Homo sapiens) (UniProt Q04721). The test is described as follows: small molecules binding Notch2 protein – biochemical, small-molecule microarray, 635 nm fluorescence, stem cell growth factors, primary screen (AID 1073). As to conditions: higher = more signal.
Test [6] concerns the target Pro-neuregulin-1, membrane-bound isoform (Homo sapiens) (UniProt Q02297). The test is described as follows: small molecules binding neuregulin-1 protein – biochemical, small-molecule microarray, fluorescence 635/667, psychiatric disease protein project, primary screen (AID 1075).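 Also: score combines 667 nm spot fluorescence with signal to noise.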 The note with it: NRG1 binding, 635 nm fluorescence, higher = more signal.
The subject of test [7] is Neuregulin-1 EGF-like domain. Nature of the test: small molecules binding NRG1 EGF domain – biochemical, small-molecule microarray, 635 nm fluorescence, primary screen (AID 1081).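 Also: binding of the protein to compounds printed on small-molecule microarray slides.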 The note with it: higher = more signal.
Test [8] is described as follows: FRG1 expression reporter modulators in myotubes – cell-based, C2C12 myotubes, firefly/Renilla luciferase, luminescence, FRG1 inhibition for FSHD, primary screen (AID 1084). As to conditions: FRG1 promoter luciferase, higher = more signal, called active from +8 up or from −8 down.
Test [9] is described as follows: small molecules captured by biotinylated probe aFST – biochemical, small-molecule microarray, fluorescence 635/667, stem cell growth factor project, primary screen (AID 1086).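 Also: score merges 667 nm fluorescence with signal-to-noise of each printed compound spot.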 As to conditions: higher = more signal.
Test [10] is described as follows: binders of probe aHhip on microarray, primary screen, stem cell growth factor project, biochemical, small-molecule microarray, fluorescence 635/667 (AID 1087).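 Also: score merges spot fluorescence at 667nm with spot signal to noise ratio.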 As to conditions: higher = more signal.

Activity calls are given as the source filed them.

Sequence of Pro-neuregulin-1, membrane-bound isoform (Homo sapiens) (Q02297 whole entry, looked up, the tested form may be a part, canonical isoform): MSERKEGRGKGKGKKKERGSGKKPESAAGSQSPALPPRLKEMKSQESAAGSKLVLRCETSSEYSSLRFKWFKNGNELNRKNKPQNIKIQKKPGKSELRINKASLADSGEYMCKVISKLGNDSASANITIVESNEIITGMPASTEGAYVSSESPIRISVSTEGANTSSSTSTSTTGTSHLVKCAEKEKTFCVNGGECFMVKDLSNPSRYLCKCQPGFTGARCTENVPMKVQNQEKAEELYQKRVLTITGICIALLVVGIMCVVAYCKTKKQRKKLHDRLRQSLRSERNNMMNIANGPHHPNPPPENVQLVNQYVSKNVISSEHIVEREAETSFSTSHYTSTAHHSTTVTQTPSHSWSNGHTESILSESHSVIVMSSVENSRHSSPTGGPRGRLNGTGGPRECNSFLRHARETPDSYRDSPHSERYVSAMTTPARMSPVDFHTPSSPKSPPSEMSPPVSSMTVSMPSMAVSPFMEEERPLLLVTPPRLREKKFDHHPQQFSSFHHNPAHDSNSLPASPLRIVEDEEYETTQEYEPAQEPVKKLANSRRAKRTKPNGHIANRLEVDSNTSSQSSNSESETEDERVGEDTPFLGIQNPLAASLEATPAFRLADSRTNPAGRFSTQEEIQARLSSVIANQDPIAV
Sequence of Neurogenic locus notch homolog protein 2 (Homo sapiens) (Q04721 whole entry, looked up, canonical isoform): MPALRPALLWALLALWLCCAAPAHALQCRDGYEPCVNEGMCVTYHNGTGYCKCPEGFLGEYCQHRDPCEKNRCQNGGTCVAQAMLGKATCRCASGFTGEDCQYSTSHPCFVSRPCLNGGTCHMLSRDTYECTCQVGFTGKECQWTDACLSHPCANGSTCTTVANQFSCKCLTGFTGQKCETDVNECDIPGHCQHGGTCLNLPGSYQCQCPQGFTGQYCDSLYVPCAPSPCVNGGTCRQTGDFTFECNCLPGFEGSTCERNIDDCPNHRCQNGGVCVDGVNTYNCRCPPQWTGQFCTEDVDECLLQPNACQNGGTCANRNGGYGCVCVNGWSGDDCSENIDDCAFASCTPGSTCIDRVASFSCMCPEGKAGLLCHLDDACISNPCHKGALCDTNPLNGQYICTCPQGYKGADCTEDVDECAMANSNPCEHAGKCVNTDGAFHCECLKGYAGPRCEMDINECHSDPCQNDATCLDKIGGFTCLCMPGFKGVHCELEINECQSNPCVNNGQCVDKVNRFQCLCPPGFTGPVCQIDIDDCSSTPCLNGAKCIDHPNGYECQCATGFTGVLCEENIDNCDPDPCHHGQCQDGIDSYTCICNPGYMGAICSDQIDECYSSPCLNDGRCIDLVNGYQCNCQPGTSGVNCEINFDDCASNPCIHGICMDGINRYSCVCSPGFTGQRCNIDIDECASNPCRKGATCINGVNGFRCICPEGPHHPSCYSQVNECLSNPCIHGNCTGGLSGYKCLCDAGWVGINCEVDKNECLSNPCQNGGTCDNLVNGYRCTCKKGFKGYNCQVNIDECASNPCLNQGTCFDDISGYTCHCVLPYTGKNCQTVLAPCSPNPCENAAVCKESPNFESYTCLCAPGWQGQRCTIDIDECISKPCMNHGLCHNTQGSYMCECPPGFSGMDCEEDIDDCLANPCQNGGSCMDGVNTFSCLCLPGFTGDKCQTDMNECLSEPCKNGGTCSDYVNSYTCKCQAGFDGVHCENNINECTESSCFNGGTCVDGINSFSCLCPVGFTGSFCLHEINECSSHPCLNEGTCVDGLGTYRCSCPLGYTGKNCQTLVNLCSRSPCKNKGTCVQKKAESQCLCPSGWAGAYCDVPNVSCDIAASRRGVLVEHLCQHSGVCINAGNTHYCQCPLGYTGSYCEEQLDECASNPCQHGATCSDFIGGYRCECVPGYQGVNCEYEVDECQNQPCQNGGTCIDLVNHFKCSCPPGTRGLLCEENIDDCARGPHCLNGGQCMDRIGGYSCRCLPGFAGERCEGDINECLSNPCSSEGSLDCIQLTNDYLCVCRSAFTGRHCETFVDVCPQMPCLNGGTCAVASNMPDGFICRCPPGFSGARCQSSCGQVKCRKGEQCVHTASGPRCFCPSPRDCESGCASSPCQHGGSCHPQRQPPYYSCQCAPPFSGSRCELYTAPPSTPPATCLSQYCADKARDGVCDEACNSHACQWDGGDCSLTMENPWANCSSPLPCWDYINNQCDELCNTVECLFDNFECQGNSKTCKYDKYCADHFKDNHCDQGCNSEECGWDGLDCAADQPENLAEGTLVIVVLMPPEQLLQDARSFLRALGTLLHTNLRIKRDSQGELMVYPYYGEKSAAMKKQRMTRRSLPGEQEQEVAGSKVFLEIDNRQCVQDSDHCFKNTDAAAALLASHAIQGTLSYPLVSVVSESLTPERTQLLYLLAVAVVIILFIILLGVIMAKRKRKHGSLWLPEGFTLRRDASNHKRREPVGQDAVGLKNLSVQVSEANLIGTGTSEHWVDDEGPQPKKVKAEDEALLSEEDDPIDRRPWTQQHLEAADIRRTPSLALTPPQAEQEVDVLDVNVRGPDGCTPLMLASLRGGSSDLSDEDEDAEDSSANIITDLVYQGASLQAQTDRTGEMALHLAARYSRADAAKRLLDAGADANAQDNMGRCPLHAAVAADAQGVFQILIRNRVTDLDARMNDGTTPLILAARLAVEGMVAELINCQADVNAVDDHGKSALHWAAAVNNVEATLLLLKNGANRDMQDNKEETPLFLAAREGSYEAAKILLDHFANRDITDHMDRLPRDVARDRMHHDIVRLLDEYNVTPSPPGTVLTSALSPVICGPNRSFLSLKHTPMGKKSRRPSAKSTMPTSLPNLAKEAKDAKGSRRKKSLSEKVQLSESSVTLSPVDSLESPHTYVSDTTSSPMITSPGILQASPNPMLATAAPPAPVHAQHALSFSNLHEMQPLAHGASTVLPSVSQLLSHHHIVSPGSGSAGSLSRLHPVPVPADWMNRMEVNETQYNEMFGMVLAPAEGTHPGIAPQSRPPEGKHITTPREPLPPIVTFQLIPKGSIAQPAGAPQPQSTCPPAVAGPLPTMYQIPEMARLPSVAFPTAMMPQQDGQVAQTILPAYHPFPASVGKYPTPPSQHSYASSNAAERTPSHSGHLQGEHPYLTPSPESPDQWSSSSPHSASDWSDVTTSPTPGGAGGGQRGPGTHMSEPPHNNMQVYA

For the compound `CCOC(=O)C1=C[C@@H](c2ccccc2)N(S(=O)(=O)c2ccc(C)cc2)[C@H]1c1ccc(F)cc1`, the composite z-score in test [1] was -0.0809; in test [2] it was 0.347; in [3] it was -0.0317; in test [4], 0.493; in [5], 1.6; in [6], 0.871. The figures for the composite z-score in [7], in test [9] and in [10] were 0.949, 0.541 and 0.0139, respectively. For the same compound, the z-score in [8] is -2.62 (inactive).
On to `[N-]=[N+]=NCc1ccccc1C[C@@]1(C(=O)O)N=C(c2ccc(OCCCO)cc2)O[C@@H]1c1ccccc1N=[N+]=[N-]`, for which the composite z-score in test [1] was 0.168; in test [2], -0.259; in test [3] it was -0.0242; in [4], 0.377; in test [5], 1.55; in test [6] it was 1.66. Further, the composite z-score was 1.22 in test [7], 0.521 in test [9] and -0.0994 in test [10]. The z-score in test [8] is -1.6 (inactive).
Consider `CC(=O)Nc1ccc([C@H]2[C@H](C)CC[C@H]3C(=O)N4[C@@H](CC[C@@H](C)[C@@H]4c4ccc(NC(C)=O)cc4)C(=O)N32)cc1`, for which the composite z-score in test [1] is -0.508; in test [2] it was 0.482; in test [3] it was -0.1; in test [4], 0.908; in [5], 0.68; in test [6] it was 0.566. Besides, the values for the composite z-score in test [7], in test [9] and in test [10] were 1.1, 0.0863 and 0.132, respectively. The z-score in test [8] is 0.103 (inactive).
Regarding `N#Cc1ccc(NN2C(C(O)CCc3ccccc3)C=CC3C(=O)N(c4ccccc4)C(=O)C32)cc1` (stereo not given), the composite z-score in test [1] is 0.681; in test [2] it was 0.936; in [3], 0.078; in [4] it was -0.0011; in test [5], 1.62; in test [6], 1.17. The composite z-score in [7] was 1; in test [9] it was 1.02; in [10], -0.177. Moreover, in test [8], the z-score was -1.22 (inactive).
Regarding `C=CCC(OC(C)=O)[C@@H]1[C@@H](N(Cc2cc3ccccc3o2)C(=O)Cc2ccc(F)cc2)c2cc(OCCCO)ccc2N1C(=O)c1ccc(-c2ccccc2)cc1` (stereo not given in full), the composite z-score is 0.117 in [1]; -0.103 in test [2]; -0.116 in test [3]; -0.263 in test [4]; -0.079 in [5]; -0.399 in test [6]. For the same compound, the composite z-score is -1.03 in test [7], 0.141 in [9] and -0.0645 in [10]. For the same compound, the z-score in [8] is 0.051 (inactive).
Take `COCCOC(=O)N1C(=O)[C@@]2(c3cc(C#CC4=CCCCC4)ccc31)[C@H](C(=O)NC[C@H](O)c1ccccc1)[C@H]1C(=O)O[C@H](c3ccccc3)[C@H](c3ccccc3)N1[C@@H]2c1ccccc1OCCO`: the composite z-score in [1] was 0.462; in test [2], 0.333; in [3], 0.126; in [4], 0.467; in test [5], 1.15; in test [6], 0.616. Besides, the composite z-score stood at 1.09 in test [7], 0.881 in test [9] and 0.259 in [10]. For the same compound, the z-score in [8] is -0.0011 (inactive).
Regarding `CCc1cccc(NC(=O)O[C@H]2[C@H](OC(=O)Nc3ccccc3)[C@@H](OC(=O)Nc3ccccc3)[C@@H](OC)O[C@@H]2CO)c1`, the composite z-score was -0.0679 in test [1]; 0.624 in [2]; 0.216 in [3]; 1.17 in test [4]; 1.08 in test [5]; 1.76 in [6]. The composite z-score in test [7] was 1.39; in test [9], 0.891; in [10] it was -0.0831. Further, the z-score in [8] was 0.825 (inactive).
Consider `CC(C)CNC(=O)[C@@]1(C)c2ccccc2C(=O)N(Cc2ccc(OC(F)(F)F)cc2)[C@H]1c1ccc(CO)cc1`, for which the composite z-score in test [1] is 1.39; in test [2], -0.37; in test [3] it was -0.0149; in test [4] it was -0.925; in [5], -1.71; in test [6] it was -0.81. Moreover, the composite z-score in test [7] is 0.257; in test [9] it was -0.291; in test [10], -0.353. Besides, the z-score in test [8] was -3.49 (inactive).
Regarding `CO[C@@H]1COC(=O)[C@H](C)NC(=O)CC=C[C@@H](C)[C@H](NS(=O)(=O)c2ccc(C)cc2)COC(=O)CC=C[C@@H]1C`, the composite z-score is -0.402 in [1]; -0.0613 in test [2]; -0.0891 in test [3]; 0.117 in test [4]; 0.156 in test [5]; -0.32 in test [6]. Moreover, the composite z-score in [7] was -0.144; in test [9], -0.181; in [10], -0.388. The z-score in [8] was -0.364 (inactive).
Regarding `CCCNC(=O)[C@@H]1c2ccccc2C(=O)N(Cc2cc(F)cc(C(F)(F)F)c2)[C@H]1c1ccc(CO)cc1`, the composite z-score in test [1] is -0.0356; in test [2], 0.711; in test [3], 0.032; in [4], 0.525; in test [5], 1.12; in [6], 1.03. In addition, the figures for the composite z-score in [7], in test [9] and in [10] were 1.25, 0.613 and 0.0176, respectively. For the same compound, the z-score in test [8] was -1.02 (inactive).
As to `Cc1ccc([C@@H]2CC=C(C(=O)O)[C@H](c3ccccc3)N2S(=O)(=O)c2ccc(C)cc2)cc1`, the composite z-score was 0.65 in [1]; 0.436 in [2]; 0.358 in [3]; 1.02 in test [4]; 1.49 in [5]; 1.82 in test [6]. Moreover, the composite z-score in test [7] is 1.35; in test [9], 0.549; in [10] it was 0.0623. Also, the z-score in test [8] is -3.57 (inactive).
